Bioassay records deposited in PubChem by several laboratories.
CYP2C19 act – increases human CYP2C19 enzyme activity. P33261. recombinant CYP2C19, luciferin-H EGE luminescence; hits give high values; 0 = fully inhibited enzyme, 1 = untreated enzyme. activation factor at 5 µM. 96,000 tested, under 10 active;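 active = activation factor of at least 2 at 5 µM in the primary screen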
Target sequence (P33261 whole entry, looked up): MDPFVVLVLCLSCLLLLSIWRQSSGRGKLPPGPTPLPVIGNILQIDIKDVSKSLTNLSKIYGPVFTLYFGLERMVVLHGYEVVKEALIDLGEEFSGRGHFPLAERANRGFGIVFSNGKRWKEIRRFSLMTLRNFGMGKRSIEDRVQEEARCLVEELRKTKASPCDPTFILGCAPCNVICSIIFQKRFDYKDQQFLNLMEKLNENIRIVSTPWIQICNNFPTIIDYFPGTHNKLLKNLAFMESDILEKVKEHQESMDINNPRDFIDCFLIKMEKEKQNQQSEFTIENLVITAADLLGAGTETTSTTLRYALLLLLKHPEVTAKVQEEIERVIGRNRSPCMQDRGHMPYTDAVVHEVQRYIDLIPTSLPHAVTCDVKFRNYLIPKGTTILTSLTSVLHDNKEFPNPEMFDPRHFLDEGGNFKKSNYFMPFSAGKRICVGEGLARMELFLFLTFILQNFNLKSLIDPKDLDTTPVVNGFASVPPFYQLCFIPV
CYP2C9 inhib – blocks human cytochrome P450 2C9 | inhibition, % at 5 µM | hit rate 20% among 96,000 | AID 777 | P11712 | CYP2C9 Supersomes, luciferin-H conversion, luminescence;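 active = blocking of liver enzyme CYP2C9 beyond about 50% at 5 µM, limit read from the data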
CYP2C9 act – increases human cytochrome P450 2C9 activity; P11712; recombinant CYP2C9, luciferin-H conversion, luminescence; hits give high values; factor 1 = untreated enzyme, 0 = blocked; hit rate 1.4% among 96,000; activation factor at 5 µM;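 active = activation factor of 2 or more for CYP2C9 at a 5 µM dose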
Plk1 PBD FP – blocks phosphopeptide binding to human Plk1 polo box domain | inhibition, %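 (tested at about 20 µM)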 | hit rate 0.13% among 97,000 | AID 693 | Plk1 PBD phosphopeptide binding, fluorescence polarization; in the data active = inhibition above about 34%, passing the limit was not always enough
CYP2C19 inhib – blocks human cytochrome P450 2C19; P33261; CYP2C19 Supersomes, luciferin-H EGE luminescence, 30 min; inhibition, % at 5 µM; hit rate 21% among 96,000; AID 778;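 active = CYP2C19 inhibition above a set limit at 5 µM in the primary screen, cut at about 50% in these data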
PLK1 inh – PLK1 (human) kinase inhibition | P53350 | recombinant PLK1 kinase, TR-FRET peptide phosphorylation | inhibition, % at 10 µM | hit rate 0.53% among 97,000 | AID 619;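 active = inhibition of 50% or more in the single-concentration screen; inactive = inhibition below 50%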
Each line names hits and unclear results; the compound was inactive in the other large screens. Hits are enriched below; roughly 28% of the tested compounds scored in any of these assays.

CC(C)NS(=O)(=O)c1ccc(Oc2ncc(C(F)(F)F)cc2Cl)cc1	none
Cc1oc(C(=O)O)cc1CSc1nnc(-c2ccccc2)n1C	none
Cc1nc2ccc(S(=O)(=O)NCC(=O)N3CCOCC3)cc2s1	none
COC(=O)c1cc(OC)c(OC)cc1NC(=O)c1ccccc1	none (no result: Plk1 PBD FP, PLK1 inh)
Cc1ccccc1NC(=O)C1CCCN1S(=O)(=O)c1cccc2cccnc12 (stereo not given)	CYP2C9 inhib 95.5, CYP2C19 inhib 67.0
CCOC(=O)Cc1csc(NC(NC(=O)OCC)(C(=O)OCC)C(F)(F)F)n1 (stereo not given)	none (no result: CYP2C19 act, CYP2C9 inhib, CYP2C9 act, CYP2C19 inhib)
CCn1c(SCc2nc3ccccc3c(=O)[nH]2)nc2ccccc2c1=O	none (no result: CYP2C19 act, CYP2C9 inhib, CYP2C9 act, CYP2C19 inhib)
O=C(Cn1nnc(-c2ccc(S(=O)(=O)N3CCCC3)cc2)n1)NCC1CCCO1 (stereo not given)	CYP2C9 inhib 70
COc1ccccc1CC(=O)Nc1ccc(O)cc1C(=O)O	none
COC(=O)c1[nH]c2cc(OC)c(OC)cc2c1NC(=O)c1cccc(OC)c1	CYP2C9 inhib 59
CCOc1ccc2nc(NS(=O)(=O)c3ccc(NC(C)=O)cc3)sc2c1	none
CC1(C)CC(=O)C2=C(C1)N(c1ccccc1C#N)C(N)=C(C#N)C2c1cccs1 (stereo not given)	CYP2C9 inhib 71
COC(=O)[C@H](Cc1ccccc1)NC(=O)NCCC1=CCCCC1	CYP2C9 inhib 62.5, CYP2C19 inhib 69.2
O=C(NC(=S)Nc1ccc2oc(-c3cccnc3)nc2c1)c1cccc(Cl)c1	none
CCOc1ccccc1NC(=O)CSc1nnc(CNC(=O)COc2ccc(Cl)cc2)o1	CYP2C9 act 2
Cc1ccc(S(=O)(=O)N(CC(=O)Nc2cccc([N+](=O)[O-])c2)C2CCCCC2)cc1	CYP2C9 inhib 92
CCN=c1scc(C)n1/N=C/c1ccsc1	CYP2C19 inhib 60.3
CCOC(=O)CSC1=C(C#N)C(c2ccc(Cl)cc2)C(C(=O)OC)C(=O)N1 (stereo not given)	none
O=C(COC(=O)c1cccnc1)c1ccc(Cl)c(Cl)c1	CYP2C19 inhib 77
O=C(CSC1=NS(=O)(=O)c2ccccc21)Nc1ccccc1	CYP2C19 inhib 52.6
Nc1nc(CN2CCN(c3ccccc3F)CC2)nc(Nc2ccccc2)n1	CYP2C9 inhib 77
CCCCOC(=O)Nc1ccc(C)c(Cl)c1	none
COc1cccc(N2CCN(C3CC(=O)N(c4ccc(F)c(Cl)c4)C3=O)CC2)c1 (stereo not given)	CYP2C9 inhib 55
O=C(Cc1ccc(F)cc1)Nc1ccc(F)c([N+](=O)[O-])c1	CYP2C19 inhib 56
CCOC(=O)C1CCN(CC(=O)Nc2c(C(=O)OC)[nH]c3cccc(Cl)c23)CC1	none
CCN1C(=O)/C(=C\N2CCCCCC2)SC1=S	CYP2C19 inhib 56
O=C(NCc1cccnc1)c1ccc(CN2CCc3ccccc3C2)cc1	none (no result: CYP2C19 act, CYP2C9 inhib, CYP2C9 act, CYP2C19 inhib)
COc1cccc(OC)c1OCCCCN1CCCC1	none
O=C(Nc1ccc2c(c1)OCO2)C1CCCN(c2nc3ccccc3s2)C1 (stereo not given)	CYP2C9 inhib 54
Cc1ccc2[nH]c3c(NCCCN4CCCC4=O)ncnc3c2c1	none
O=C(NC(=O)c1ccc(Cl)cc1)Nc1cc(N2CCCCC2)ncn1	none (no result: CYP2C19 act, CYP2C9 inhib, CYP2C9 act, CYP2C19 inhib)
CCCNS(=O)(=O)c1ccc(OCC(=O)OC)cc1	CYP2C9 inhib 56.1, CYP2C19 inhib 52.6
CSCC[C@@H](C(=O)Nc1ccc2c(c1)OCCO2)N1Cc2ccccc2C1=O	none
CCCC(N)CCCCCC(=O)O (stereo not given)	none
CCCCn1c(=N)n(CC(O)COc2ccc(C)cc2)c2ccccc21 (stereo not given)	CYP2C19 inhib 52
CCC(Sc1nc2c(cnn2-c2ccc(Cl)cc2)c(=O)[nH]1)C(=O)OC (stereo not given)	none (no result: Plk1 PBD FP, PLK1 inh)
COc1ccc(S(C)(=O)=O)cc1S(C)(=O)=O	none
O=C(c1ccc(OCC2CCCO2)cc1)N1CCN(c2ccccc2)CC1 (stereo not given)	none
Cc1noc(/C=C/N(C)C)c1S(=O)(=O)N1CCCC(C(=O)NC2CCCCC2C)C1 (stereo not given)	none
